These results are taken from PubChem BioAssay (NCATS).

One assay concerns KB-3-1. As to the kind of experiment: Cytotoxic Profiling of Annotated Libraries Using Quantitative High-Throughput Screening (AID 1296008). Particulars: Five cell lines viability, CellTiter-Glo ATP luminescence, 48-72 h; max response: stronger effect = lower value. Put shortly:
(§1)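 Cytotoxicity was measured as CellTiter-Glo ATP luminescence, read after 10 min at room temperature. Compound treatment of the cells lasted 48 or 72 hr at 37 degrees Celsius in a qHTS format.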
In general terms: Cellular ATP, detected with luciferase, serves as a proxy for viable cell number.

Assay [1] relates to NIH3T3. The assay is described as above. Particulars: Five cell lines viability, CellTiter-Glo ATP luminescence, 48-72 h; max response: stronger effect = lower value. An outline of the steps:
as §1

A further assay has as its system HACAT. As to the kind of experiment: qHTS assay to identify novel small-molecules to repurpose for Merkel cell carcinoma treatment (AID 1296009). Particulars: MCC and control cell lines, CellTiter-Glo viability, 72 h; at 44.8 µM (top of the series) unless noted. An outline of the steps:
(§2)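 72 hr, 37 degree celsius; NPC 8-pt / MIPE 11-pt dose response; compound pinned in DMSO; CellTiter-Glo, 10 min RT, luminescence; normalized to no-cell and DMSO controls.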
A general note: qHTS replaces the single test concentration by a dilution series.

For a further assay, the system named is MCC-13. The description is as above. Conditions: MCC and control cell lines, CellTiter-Glo viability, 72 h; series mostly up to 46 µM. An outline of the steps: as §2
In a further assay the test system is MCC-26. The description is as above. Particulars: MCC and control cell lines, CellTiter-Glo viability, 72 h; series mostly up to 46 µM. An outline of the steps:
as §2

The next assay deals with MKL-1. Described as above. Particulars: MCC and control cell lines, CellTiter-Glo viability, 72 h; series mostly up to 46 µM. An outline of the steps:
as §2

The next assay has as its system MKL-2. The description is as above. Particulars: MCC and control cell lines, CellTiter-Glo viability, 72 h; series mostly up to 46 µM. Put shortly:
as §2

A further assay concerns UISO. The description is as above. Conditions: MCC and control cell lines, CellTiter-Glo viability, 72 h; series mostly up to 46 µM. An outline of the steps: as §2
In another assay the test system is HEK293T. Described as above. Particulars: MCC and control cell lines, CellTiter-Glo viability, 72 h; at 44.8 µM (top of the series) unless noted. An outline of the steps:
as §2

The subject of assay [2] is NIH3T3. The description is as above. Conditions: MCC and control cell lines, CellTiter-Glo viability, 72 h. Put shortly:
as §2

Where [3] appears, read: at 44.8 µM (top of the series) unless noted.

Where “and” joins values, the source holds several entries; their conditions need not be identical. Equal entries are not always repeated. Records with an inconclusive call do not appear. The source holds several records for some structures; these can differ, active in one and inactive in another. Calls of active or inactive are those of the source. Calls come from the whole dose curve; as a rule, active = well fitted inhibition curve with a large enough effect; inconclusive = small, poorly fitted or top-dose-only effect; inactive = flat fitted curve, though single readings scatter.
% is set by controls: 0 for no effect and ±100 for the full control effect; potency is the fitted concentration of half-maximal effect.
Note: nearly all actives have a fitted effect of over 60% in size.

On to `Cc1cccc(-c2[nH]ncc2-c2ccc3ncccc3n2)n1`, for which the max response was -11.3% (inactive) in the assay on KB-3-1 and -18.1% (inactive) in the assay on NIH3T3 [1]. For the same compound, the outcome in the assay with HACAT was inactive. Also, the Potency result with MCC-13, in the assay with MCC-26, in the assay on MKL-1, in the assay on MKL-2 and in the assay on UISO was “inactive” in each case.
As for `CC1Cc2ccccc2N1NC(=O)c1ccc(Cl)c(S(N)(=O)=O)c1` (stereo not given), the max response with KB-3-1 is -19.1% (inactive) and -17.8% (inactive) and -4.71% (inactive); with NIH3T3 [1], 3.24% (inactive) and 4.11% (inactive). Further, in the assay on HACAT, the compound was classed as inactive. Also, the Potency result with MCC-13, in the assay on MCC-26, in the assay on MKL-1, in the assay with MKL-2 and with UISO was “inactive” each time.
Regarding `CNC[C@H](O)c1ccc(O)c(O)c1`, the max response with KB-3-1 was 2.62% (inactive). The result with NIH3T3 [1], in the assay on NIH3T3 [2] (at 17.4 µM (top of the series)) and in the assay with NIH3T3 [2] (at 92 µM (top of the series)) was inactive. Further, the outcome with HEK293T is “inactive [at 17.4 µM]”. The Potency result with MCC-13, in the assay with MCC-26, with MKL-1, with MKL-2 and in the assay with UISO was “inactive” in each case.
As to `Cc1ccc(Nc2nccc(N(C)c3ccc4c(C)n(C)nc4c3)n2)cc1S(N)(=O)=O`, the max response in the assay with KB-3-1 is -14.3% (inactive) and -5.07% (inactive) and -20.5% (inactive). Besides, the Potency with NIH3T3 [1] was 7.43 µM (active) and 7.31 µM (active). The result in the assay with HACAT was inactive. In addition, the Potency result with MCC-13, in the assay on MCC-26, in the assay on MKL-1, in the assay with MKL-2 and in the assay on UISO was “inactive” throughout.
As for `C[C@@H](N)C1CCC(C(=O)Nc2ccncc2)CC1` (stereo not given in full), the max response with KB-3-1 was -5.62% (inactive); in the assay on NIH3T3 [1], -5.63% (inactive). Further, the result with HACAT and in the assay on HEK293T was inactive. The Potency result in the assay on MCC-13, in the assay on MCC-26, in the assay with MKL-1, in the assay with MKL-2 and with UISO was “inactive” throughout.
`O=c1c(O)c(-c2cc(O)c(O)c(O)c2)oc2cc(O)cc(O)c12`: the max response is 2.62% (inactive) in the assay on KB-3-1 and -26.9% (inactive) in the assay with NIH3T3 [1]. For the same compound, in the assay on HACAT, the compound was classed as inactive. The Potency entry in the assay on MCC-13, in the assay with MCC-26, in the assay with MKL-1, in the assay on MKL-2 and in the assay on UISO was “inactive” throughout.
As to `O=C(c1ccccc1)c1ccc2n1CCC2C(=O)O` (stereo not given), the max response in the assay with KB-3-1 was 1.88% (inactive) and -12.7% (inactive) and 3.64% (inactive); in the assay on NIH3T3 [1], -2.4% (inactive) and -6.59% (inactive). For the same compound, in the assay with HACAT, the outcome was inactive. The Potency entry in the assay with MCC-13, in the assay on MCC-26, with MKL-1, with MKL-2 and with UISO was “inactive” throughout.
As to `Cc1ccc(C)c(OCCCC(C)(C)C(=O)O)c1`, the max response in the assay on KB-3-1 is 8.09% (inactive) and 8.97% (inactive); with NIH3T3 [1], -1.31% (inactive) and 0.244% (inactive). Further, the outcome in the assay with HACAT was inactive. In addition, the Potency entry with MCC-13, in the assay with MCC-26, with MKL-1, in the assay with MKL-2 and in the assay with UISO was “inactive” throughout.
For the compound `C[C@H](Cn1cnc2c(N)ncnc21)OCP(=O)(O)O`, the compound was classed as inactive with KB-3-1, with NIH3T3 [1], in the assay with HACAT, in the assay on HEK293T and with NIH3T3 [2] (setting [3]). For the same compound, the Potency result in the assay on MCC-13, in the assay on MCC-26, with MKL-1, in the assay with MKL-2 and in the assay with UISO was “inactive” throughout.
For the compound `O=c1c(O)c(-c2ccc(O)cc2O)oc2cc(O)cc(O)c12`, the figures for the max response in the assay with KB-3-1 and in the assay with NIH3T3 [1] were -10.8% (inactive) and -16.7% (inactive), respectively. Further, in the assay with HACAT, the result was inactive. Besides, the Potency entry with MCC-13, in the assay with MCC-26, with MKL-1, with MKL-2 and with UISO was “inactive” each time.
With `CCOC(=O)C(C)Oc1cccc2c(=O)n(CC(=O)Nc3ccc4c(c3)OCCO4)ccc12` (stereo not given), the compound was classed as inactive in the assay on KB-3-1 and in the assay on HACAT. Also, the max response in the assay with NIH3T3 [1] is 0.733% (inactive). Also, the Potency result with MCC-13, in the assay with MCC-26, with MKL-1 and in the assay on UISO was “inactive” in each case.
Regarding `Cc1ccc(S(=O)(=O)NC(=O)NN2CC3CCCC3C2)cc1` (stereo not given), the max response is 5.5% (inactive) and -19.7% (inactive) in the assay on KB-3-1; 2.24% (inactive) and -2.1% (inactive) in the assay on NIH3T3 [1]. The call in the assay on HACAT was inactive. Also, the Potency result in the assay with MCC-13, in the assay on MCC-26, in the assay on MKL-1 and in the assay on UISO was “inactive” throughout. Moreover, in the assay with MKL-2, the Potency entry was “inactive and 26.4 µM (active)”.
`CC(C)[N+]1(C)[C@@H]2CC[C@H]1CC(OC(=O)C(CO)c1ccccc1)C2` (stereo not given in full): the max response in the assay with KB-3-1 is 9.75% (inactive) and 15.3% (inactive). Besides, the compound was classed as inactive with NIH3T3 [1], in the assay on HACAT and in the assay with NIH3T3 [2] (setting [3]). Also, the Potency result with MCC-13, in the assay with MCC-26, in the assay on MKL-1 and with UISO was “inactive” throughout.
Turning to `O=C(NCCO[N+](=O)[O-])c1cccnc1`, the compound was classed as inactive in the assay with KB-3-1, in the assay with NIH3T3 [1], in the assay with HACAT, with HEK293T and in the assay on NIH3T3 [2] (setting [3]). In addition, the Potency result in the assay on MCC-13, in the assay with MCC-26, in the assay on MKL-1, in the assay on MKL-2 and in the assay with UISO was “inactive” throughout.
As to `Cc1cccc(CN2CCN(C(c3ccccc3)c3ccc(Cl)cc3)CC2)c1` (stereo not given), the max response in the assay on KB-3-1 was 8.45% (inactive) and -5.16% (inactive); in the assay with NIH3T3 [1], 3.98% (inactive) and 1.14% (inactive). Moreover, the compound was called inactive in the assay on HACAT. The Potency result in the assay on MCC-13, with MCC-26, in the assay with MKL-1, with MKL-2 and in the assay on UISO was “inactive” each time.
For `CC(S)C(=O)NCC(=O)O` (stereo not given), the max response with KB-3-1 was 5.7% (inactive); with NIH3T3 [1], 0.885% (inactive) and -1.07% (inactive). Further, the result in the assay on HACAT was inactive. In addition, the Potency entry with MCC-13, with MCC-26, in the assay with MKL-1, with MKL-2 and with UISO was “inactive” throughout.
With `O=P(O)(O)C(O)(Cn1ccnc1)P(=O)(O)O`, the max response with KB-3-1 was -1.09% (inactive) and 1.16% (inactive); with NIH3T3 [1], -2.33% (inactive). The outcome in the assay with HACAT was “inactive [at 17.4 µM]”. In addition, the Potency result with MCC-13, in the assay with MCC-26, in the assay on MKL-1, with MKL-2 and with UISO was “inactive” each time.
In the case of `O=c1oc2cc(O)ccc2s1`, the max response in the assay with KB-3-1 is -11.2% (inactive) and -4.56% (inactive); in the assay with NIH3T3 [1], -4.48% (inactive). Moreover, the compound was called inactive in the assay on HACAT. The Potency entry in the assay on MCC-13, in the assay with MCC-26, in the assay on MKL-1, in the assay with MKL-2 and with UISO was “inactive” in each case.
